Measurements published in PubChem BioAssay (NCATS).
Results filed as inconclusive are left out. Values without a mark were called inactive. Active and inactive are the calls of the source. The call rests on the fitted dose curve; in most records, active means well fitted cell-killing curve with a large enough effect; inconclusive means small, poorly fitted or top-dose-only effect, or effect the other way; inactive means no such curve, though single readings can be large or run the other way.

Assay: Quantitative High-Throughput drug screen in 47 multiple myeloma cell lines against the NCATS MIPE library collection: ARP1_JJKsccF8 cell viability assay (AID 1918928; further: nearly all actives have a fitted effect of over 40% in size)
Details: ARP1 myeloma cells viability, CellTiter-Glo ATP, 48 h; series mostly up to 45.8 µM; viability: at the top concentration
From the text: PI: Beverly A. Mock Ph.D.
Laboratory of Cancer Biology and Genetics,
Center for Cancer Research, National Cancer Institute,
National Institute of Health, Bethesda, Maryland
Drug resistance and disease progression are common in multiple myeloma (MM) patients, underscoring the need for new therapeutic combinations. […] We hypothesized that effective combinations would reduce MYC expression and enhance p16 activity. […] These preclinical data identify potentially useful drug combinations for evaluation in drug-resistant MM and reveal potential mechanisms of combined drug sensitivity.
Described herein is the primary MIPE qHTS used to cherrypick compounds. Validated compounds were then further tested for potential synergistic activiy.
[1] Peat TJ, Gaikwad SM, Dubois W, Gyabaah-Kessie N, Zhang S, Gorjifard S, Phyo Z, Andres M, Hughitt VK, Simpson RM, Miller MA, Girvin AT, Taylor A, Williams D, D'Antonio N, Zhang Y, Rajagopalan A, Flietner E, Wilson K, Zhang X, Shinn P, Klumpp-Thomas C, McKnight C, Itkin Z, Chen L, Kazandijian D, Zhang J, Michalowski AM, Simmons JK, Keats J, Thomas CJ, Mock BA. Drug combinations identified by high-throughput screening promote cell cycle transition and upregulate Smad pathways in myeloma. Cancer Lett. 2023 Aug 1;568:216284. doi: 10.1016/j.canlet.2023.216284. Epub 2023 Jun 24. PMID: 37356470; PMCID: PMC10408729.
SEQUENCE No. (e.g., 1, 2, 3, etc.); […] (e.g., Cells, Incubation, Reagent, etc.); VALUE and DESCRIPTION.
1; Cells; 5 uL; white, solid bottom 1536-well Greiner assay plate.
2; Compounds; 23 nL; Kalypsis pin tool (Wako USA) equipped with a 1536-well pin head to transfer to the assay plates.
3; Incubation; 48 hours; 37C incubation.
4; Reagent;5uL; CellTiter Glo (Promega).
5; Detector; 425V; Luminescence; Viewlux PerkinElmer.
NOTES (numbers refer to Sequence numbers above)
1. The cell-based screening methods employed in this study were like those previously published. Briefly, the corresponding myeloma cell lines were screened in 1,536-well plates with 500 cells, 5-uL per well for inhibition of cell viability (assessed by measuring ATP levels with CellTiterGlo).
2. NCATS MIPE 4.0 library of approved and investigational drugs were added using the Kalypsis pin tool. Wells treated with DMSO only for 100% viability and media only cells for 0% viability were used as controls.
3. The assay plates were covered and incubated for 48 hours in a 37C, 5% CO2 incubator with controlled humidity.
4. After 48 hours, CellTilter-GloTM luminescent substrate mix (Promega) reagent was added to the assay plate and plates we incubated for 5 min at room temperature.
5. Signal was measured as median relative luminescence units on a ViewLux (PerkinElmer) multiplate reader.
[1] Heske CM, Davis MI, Baumgart JT, Wilson K, Gormally MV, Chen L, Zhang X, Ceribelli M, Duveau DY, Guha R, Ferrer M, Arnaldez FI, Ji J, Tran HL, Zhang Y, Mendoza A, Helman LJ, Thomas CJ. Matrix Screen Identifies Synergistic Combination of PARP Inhibitors and Nicotinamide Phosphoribosyltransferase (NAMPT) Inhibitors in Ewing Sarcoma. Clin Cancer Res. 2017 Dec 1;23(23):7301-7311. doi: 10.1158/1078-0432.CCR-17-1121. Epub 2017 Sep 12. PMID: 28899971; PMCID: PMC6636827.
Potency means the concentration at half of the fitted maximal effect.

Structure (SMILES) | viability | Potency
Cc1cccc(-c2nn(C(=S)Nc3ccccc3)cc2-c2ccnc3ccccc23)n1 | 79.7% | –
CO[C@@H]1[C@H](N(C)C(=O)c2ccccc2)C[C@H]2O[C@]1(C)n1c3ccccc3c3c4c(c5c6ccccc6n2c5c31)C(=O)NC4 | – | 2.35 µM (active)
CCOC(=O)N1CCC(=C2c3ccc(Cl)cc3CCc3cccnc32)CC1 | – | 20.9 µM (active)
CNCc1ccc(-c2[nH]c3cc(F)cc4c3c2CCNC4=O)cc1 | 83.5% | –
Cc1c(C)c2c(c(C)c1O)CCC(C)(COc1ccc(CC3SC(=O)NC3=O)cc1)O2 (stereo not given) | 90.4% | –
Clc1cccc(Cl)c1NC1=NCCN1 | 115% | –
C[C@]1(c2nc3c(C(N)=O)cccc3[nH]2)CCCN1 | 69.4% | –
CCOC(=O)C1=C[C@]2(CC)CCCN3CCc4c(n1c1ccccc41)[C@@H]32 | – | 20.9 µM (active)
O=C(Nc1cccnc1)N1CCC(Cc2cccc(Oc3ccc(C(F)(F)F)cn3)c2)CC1 | – | 18.7 µM (active)
O=C(O)CCc1ccc(NCc2cccc(Oc3ccccc3)c2)cc1 | 110% | –
Cc1ccccc1C(OCCN(C)C)c1ccccc1 (stereo not given) | 101% | –
CCC(C)N(C)C(=O)c1cc2ccccc2c(-c2ccccc2Cl)n1 (stereo not given) | – | 0.296 µM (active)
CC[C@H](Nc1ncnc2nc[nH]c12)c1nc2cccc(F)c2c(=O)n1-c1ccccc1 | – | 20.9 µM (active)
COc1ccc2nc(S(=O)Cc3ncc(C)c(OC)c3C)[nH]c2c1 (stereo not given) | 118% | –
CCn1c(-c2nonc2N)nc2c(C#CC(C)(C)O)ncc(OC[C@H]3CCCNC3)c21 | – | 0.59 µM (active)
COc1ccc(CCN2CCN(CCCc3ccccc3)CC2)cc1OC | 76.7% | –
O=C(C=Cc1ccc(/C=C/C(=O)Nc2ccc(C3=NCCN3)cc2)cc1)Nc1ccc(C2=NCCN2)cc1 | 99.6% | –
OC(CN1CCC(Cc2ccc(F)cc2)CC1)c1ccc(Cl)cc1 (stereo not given) | 79.6% | –
COc1ccc(CC2=NN3C([C@@H](CCc4ccccc4)[C@@H](C)O)=NC(C)C3C(=O)N2)cc1OC (stereo not given in full) | 95.2% | –
Nc1ccc(S(=O)(=O)Nc2ccnn2-c2ccccc2)cc1 | 122% | –

Structure (SMILES) | viability | Potency
CCN(c1ccccc1)c1cc(NC)[n+](C)c(C)n1 | – | 23.5 µM (active)
Cc1cc(SCc2sc(-c3ccc(C(F)(F)F)cc3)nc2C)ccc1OCC(=O)O | 104% | –
c1ccc([C@H]2CN3CCSC3=N2)cc1 | 106% | –
NC(=O)C1CCCc2c1[nH]c1ccc(Cl)cc21 (stereo not given) | 90.5% | –
CCOc1ccc(Cc2cc([C@@H]3O[C@H](CO)[C@@H](O)[C@H](O)[C@@H]3O)ccc2Cl)cc1 | 112% | –
Cc1cnc(NC(=O)C2=C(O)c3ccccc3S(=O)(=O)N2C)s1 | 98.4% | –
Oc1cccc(-c2nc(N3CCOCC3)c3oc4ncccc4c3n2)c1 | – | 0.0241 µM (active)
Cc1cc(C=c2sc3nc4ccccc4n3c2=O)c(C)n1-c1ccccc1 | – | 6.62 µM (active)
Cc1n[nH]c(C)c1Cc1sc2c(c1C(=O)N1C[C@H](O)CO1)c(=O)n(C)c(=O)n2CC(C)C | 115% | –
CCCCNc1cc(C(=O)O)cc(S(N)(=O)=O)c1Oc1ccccc1 | 103% | –
CNC(=O)c1ccc(N2C(=S)N(c3ccc(C#N)c(C(F)(F)F)c3)C(=O)C2(C)C)cc1F | 91.3% | –
O=C1[C@H](Cc2ccc(O)cc2)N2C(=O)CCN(C(=O)NCc3ccccc3)[C@H]2CN1Cc1cccc2ccccc12 | – | 4.18 µM (active)
Cc1ccc(N(CC2=NCCN2)c2cccc(O)c2)cc1 | – | 29.6 µM (active)
CC1(C)SCCN(S(=O)(=O)c2ccc(OCC#CCO)cc2)[C@@H]1C(=O)NO | – | 2.35 µM (active)
NC[C@H](O)c1ccc(O)c(O)c1 | 114% | –
NC(=O)c1cnccn1 | 99.2% | –
Cc1cc2c(C(C)C)c(O)c(O)c(C=O)c2c(O)c1-c1c(C)cc2c(C(C)C)c(O)c(O)c(C=O)c2c1O | – | 10.5 µM (active)
OC(CCN1CCCCC1)(c1ccccc1)C1CC2C=CC1C2 (stereo not given) | 110% | –
Cn1cnc2c(F)c(Nc3ccc(Br)cc3Cl)c(C(=O)NOCCO)cc21 | 80.7% | –
COc1ccc(C2=N[C@H](c3ccc(Cl)cc3)[C@H](c3ccc(Cl)cc3)N2C(=O)N2CCNC(=O)C2)c(OC(C)C)c1 | – | 16.6 µM (active)
